# PubChem BioAssay AID1508601 (ICCB-Longwood Screening Facility, Harvard Medical School, 2020)
# The campaign covered roughly 5,700 compounds. About 85 (1%) were called active. No stated cut-off is given here; in the data, active means p53-positive nuclei above about 36% (passing the limit was not always enough); inactive means the rest. This excerpt belongs to a sample that is enriched for actives.
# How the values were obtained:
# [1] = p53 stabilisation in HPV-positive human cells, imaging, p53-positive nuclei imaging, 24 h, 48 h (AID 1508601); details: 24/48 h
# [2] = target: Cellular tumor antigen p53 (Homo sapiens) (UniProt P04637); assay: as above; details: 24/48 h, stronger effect = higher value
# Chain of Cellular tumor antigen p53 (Homo sapiens) (P04637 whole entry, looked up): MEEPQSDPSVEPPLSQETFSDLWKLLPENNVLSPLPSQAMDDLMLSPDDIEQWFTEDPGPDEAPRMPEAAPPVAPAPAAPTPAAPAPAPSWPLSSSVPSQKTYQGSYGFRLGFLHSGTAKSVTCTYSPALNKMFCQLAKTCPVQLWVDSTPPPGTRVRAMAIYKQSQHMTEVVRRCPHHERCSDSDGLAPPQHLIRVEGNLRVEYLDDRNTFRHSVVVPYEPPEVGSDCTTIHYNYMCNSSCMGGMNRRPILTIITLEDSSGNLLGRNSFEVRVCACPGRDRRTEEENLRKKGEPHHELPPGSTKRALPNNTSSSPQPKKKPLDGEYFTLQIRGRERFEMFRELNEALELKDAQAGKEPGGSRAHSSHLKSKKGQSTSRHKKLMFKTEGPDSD
# [3] = measured here: cell number at 24 h, Library stock concentration: 10 mM
# [4] = measured here: cell number at 48 h, Library stock concentration: 10 mM
# [5] = Library stock concentration: 10 mM
# [6] = measured here: p53 positive nuclei at 24 h, Library stock concentration: 10 mM
# [7] = measured here: cell number at 24 h, concentration not given here
# [8] = measured here: cell number at 48 h, concentration not given here
# [9] = measured here: p53 positive nuclei at 24 h, concentration not given here
# [10] = measured here: cell number at 24 h, Library stock concentration: 46 uM
# [11] = measured here: cell number at 24 h, Library stock concentration: 278 uM
# [12] = measured here: cell number at 24 h, Library stock concentration: 1.67 mM
# [13] = measured here: cell number at 48 h, Library stock concentration: 46 uM
# [14] = measured here: cell number at 48 h, Library stock concentration: 278 uM
# [15] = measured here: cell number at 48 h, Library stock concentration: 1.67 mM
# [16] = Library stock concentration: 46 uM
# [17] = Library stock concentration: 278 uM
# [18] = Library stock concentration: 1.67 mM
# [19] = measured here: p53 positive nuclei at 24 h, Library stock concentration: 46 uM
# [20] = measured here: p53 positive nuclei at 24 h, Library stock concentration: 278 uM
# [21] = measured here: p53 positive nuclei at 24 h, Library stock concentration: 1.67 mM
compound,measurement,setting,value
CCn1cnc2c(Nc3cccc(Cl)c3)nc(NC3CCCCC3N)nc21 (stereo unspecified),"nuclei count, normalised","[1]; measured here: cell number at 24 h, Library stock concentration: 80 uM",108%
same,"nuclei count, normalised","[1]; measured here: cell number at 24 h, Library stock concentration: 400 uM",103%
same,"nuclei count, normalised","[1]; measured here: cell number at 24 h, Library stock concentration: 2 mM",91.4%
same,"nuclei count, normalised",[1]; [3],32.2%
same,"nuclei count, normalised","[1]; measured here: cell number at 48 h, Library stock concentration: 80 uM",110%
same,"nuclei count, normalised","[1]; measured here: cell number at 48 h, Library stock concentration: 400 uM",104%
same,"nuclei count, normalised","[1]; measured here: cell number at 48 h, Library stock concentration: 2 mM",98.2%
same,"nuclei count, normalised",[1]; [4],21.9%
same,"p53-positive nuclei, normalised",[2]; Library stock concentration: 80 uM,-0.102% (inactive)
same,"p53-positive nuclei, normalised",[2]; Library stock concentration: 400 uM,-0.0205% (inactive)
same,"p53-positive nuclei, normalised",[2]; Library stock concentration: 2 mM,0.0322% (inactive)
same,"p53-positive nuclei, normalised",[2]; [5],61.8% (active)
same,"p53-positive nuclei, normalised","[2]; measured here: p53 positive nuclei at 24 h, Library stock concentration: 80 uM",0.0806%
same,"p53-positive nuclei, normalised","[2]; measured here: p53 positive nuclei at 24 h, Library stock concentration: 400 uM",0.000598%
same,"p53-positive nuclei, normalised","[2]; measured here: p53 positive nuclei at 24 h, Library stock concentration: 2 mM",0.126%
same,"p53-positive nuclei, normalised",[2]; [6],48.5%
CCCCCCCCCCCCCCCCOC[C@H](COP(=O)([O-])OCC[N+](C)(C)C)OC(C)=O,"nuclei count, normalised",[1]; [7],107%
same,"nuclei count, normalised",[1]; [8],107%
same,"p53-positive nuclei, normalised",[2]; concentration not given here,-0.0025% (inactive)
same,"p53-positive nuclei, normalised",[2]; [9],-0.0227%
CCCCC/C=C\C/C=C\C/C=C\C/C=C\CCCC(=O)NC(CO)CO,"nuclei count, normalised",[1]; [7],103%
same,"nuclei count, normalised",[1]; [8],109%
same,"p53-positive nuclei, normalised",[2]; concentration not given here,0.067% (inactive)
same,"p53-positive nuclei, normalised",[2]; [9],-0.135%
CC1CN(Cc2ccc(F)cc2)CCN1C(=O)COc1ccc(Cl)cc1NC(N)=O (stereo unspecified),"nuclei count, normalised",[1]; [10],113%
same,"nuclei count, normalised",[1]; [11],111%
same,"nuclei count, normalised",[1]; [12],113%
same,"nuclei count, normalised",[1]; [3],116%
same,"nuclei count, normalised",[1]; [13],112%
same,"nuclei count, normalised",[1]; [14],110%
same,"nuclei count, normalised",[1]; [15],112%
same,"nuclei count, normalised",[1]; [4],112%
same,"p53-positive nuclei, normalised",[2]; [16],-0.174% (inactive)
same,"p53-positive nuclei, normalised",[2]; [17],-0.135% (inactive)
same,"p53-positive nuclei, normalised",[2]; [18],-0.0557% (inactive)
same,"p53-positive nuclei, normalised",[2]; [5],-0.323% (inactive)
same,"p53-positive nuclei, normalised",[2]; [19],0.0345%
same,"p53-positive nuclei, normalised",[2]; [20],-0.0826%
same,"p53-positive nuclei, normalised",[2]; [21],-0.151%
same,"p53-positive nuclei, normalised",[2]; [6],0.0332%
COc1ccc2c3c([nH]c2c1)C(CC(C)C)N1C(=O)C(CCC(=O)OC(C)(C)C)NC(=O)C1C3 (stereo unspecified),"nuclei count, normalised",[1]; [10],116%
same,"nuclei count, normalised",[1]; [11],114%
same,"nuclei count, normalised",[1]; [12],116%
same,"nuclei count, normalised",[1]; [3],118%
same,"nuclei count, normalised",[1]; [13],111%
same,"nuclei count, normalised",[1]; [14],106%
same,"nuclei count, normalised",[1]; [15],106%
same,"nuclei count, normalised",[1]; [4],108%
same,"p53-positive nuclei, normalised",[2]; [16],-0.285% (inactive)
same,"p53-positive nuclei, normalised",[2]; [17],-0.0842% (inactive)
same,"p53-positive nuclei, normalised",[2]; [18],-0.358% (inactive)
same,"p53-positive nuclei, normalised",[2]; [5],-0.016% (inactive)
same,"p53-positive nuclei, normalised",[2]; [19],-0.0846%
same,"p53-positive nuclei, normalised",[2]; [20],0.0359%
same,"p53-positive nuclei, normalised",[2]; [21],-0.151%
same,"p53-positive nuclei, normalised",[2]; [6],0.0251%
NOCCC(N)C(=O)O (stereo unspecified),"nuclei count, normalised","[1]; measured here: cell number at 24 h, Library stock concentration: 500 nM",99.2%
same,"nuclei count, normalised","[1]; measured here: cell number at 24 h, Library stock concentration: 1.5 uM",103%
same,"nuclei count, normalised","[1]; measured here: cell number at 24 h, Library stock concentration: 4.6 uM",103%
same,"nuclei count, normalised","[1]; measured here: cell number at 24 h, Library stock concentration: 13.7 uM",107%
same,"nuclei count, normalised","[1]; measured here: cell number at 24 h, Library stock concentration: 41 uM",111%
same,"nuclei count, normalised","[1]; measured here: cell number at 24 h, Library stock concentration: 123 uM",113%
same,"nuclei count, normalised","[1]; measured here: cell number at 24 h, Library stock concentration: 370 uM",115%
same,"nuclei count, normalised","[1]; measured here: cell number at 24 h, Library stock concentration: 1.111 mM",106%
same,"nuclei count, normalised","[1]; measured here: cell number at 24 h, Library stock concentration: 3.333 mM",110%
same,"nuclei count, normalised",[1]; [3],97.4%
same,"nuclei count, normalised","[1]; measured here: cell number at 48 h, Library stock concentration: 500 nM",98.5%
same,"nuclei count, normalised","[1]; measured here: cell number at 48 h, Library stock concentration: 1.5 uM",106%
same,"nuclei count, normalised","[1]; measured here: cell number at 48 h, Library stock concentration: 4.6 uM",104%
same,"nuclei count, normalised","[1]; measured here: cell number at 48 h, Library stock concentration: 13.7 uM",112%
same,"nuclei count, normalised","[1]; measured here: cell number at 48 h, Library stock concentration: 41 uM",113%
same,"nuclei count, normalised","[1]; measured here: cell number at 48 h, Library stock concentration: 123 uM",115%
same,"nuclei count, normalised","[1]; measured here: cell number at 48 h, Library stock concentration: 370 uM",114%
same,"nuclei count, normalised","[1]; measured here: cell number at 48 h, Library stock concentration: 1.111 mM",108%
same,"nuclei count, normalised","[1]; measured here: cell number at 48 h, Library stock concentration: 3.333 mM",112%
same,"nuclei count, normalised",[1]; [4],102%
same,"p53-positive nuclei, normalised",[2]; Library stock concentration: 500 nM,-0.0211% (inactive)
same,"p53-positive nuclei, normalised",[2]; Library stock concentration: 1.5 uM,-0.092% (inactive)
same,"p53-positive nuclei, normalised",[2]; Library stock concentration: 4.6 uM,-0.0486% (inactive)
same,"p53-positive nuclei, normalised",[2]; Library stock concentration: 13.7 uM,-0.0639% (inactive)
same,"p53-positive nuclei, normalised",[2]; Library stock concentration: 41 uM,0.121% (inactive)
same,"p53-positive nuclei, normalised",[2]; Library stock concentration: 123 uM,-0.0786% (inactive)
same,"p53-positive nuclei, normalised",[2]; Library stock concentration: 370 uM,-0.0673% (inactive)
same,"p53-positive nuclei, normalised",[2]; Library stock concentration: 1.111 mM,-0.0556% (inactive)
same,"p53-positive nuclei, normalised",[2]; Library stock concentration: 3.333 mM,-0.0652% (inactive)
same,"p53-positive nuclei, normalised",[2]; [5],-0.0323% (inactive)
same,"p53-positive nuclei, normalised","[2]; measured here: p53 positive nuclei at 24 h, Library stock concentration: 500 nM",0.111%
same,"p53-positive nuclei, normalised","[2]; measured here: p53 positive nuclei at 24 h, Library stock concentration: 1.5 uM",-0.132%
same,"p53-positive nuclei, normalised","[2]; measured here: p53 positive nuclei at 24 h, Library stock concentration: 4.6 uM",-0.00649%
same,"p53-positive nuclei, normalised","[2]; measured here: p53 positive nuclei at 24 h, Library stock concentration: 13.7 uM",-0.187%
same,"p53-positive nuclei, normalised","[2]; measured here: p53 positive nuclei at 24 h, Library stock concentration: 41 uM",0.0689%
same,"p53-positive nuclei, normalised","[2]; measured here: p53 positive nuclei at 24 h, Library stock concentration: 123 uM",-0.0424%
same,"p53-positive nuclei, normalised","[2]; measured here: p53 positive nuclei at 24 h, Library stock concentration: 370 uM",0.0115%
same,"p53-positive nuclei, normalised","[2]; measured here: p53 positive nuclei at 24 h, Library stock concentration: 1.111 mM",0.0344%
same,"p53-positive nuclei, normalised","[2]; measured here: p53 positive nuclei at 24 h, Library stock concentration: 3.333 mM",-0.136%
same,"p53-positive nuclei, normalised",[2]; [6],-0.121%
